Reference: PubChem BioAssay (NCATS)
The source made the active and inactive calls. Calls come from the whole dose curve; as a rule, active = well fitted curve in the direction sought with a large enough effect; inconclusive = small, poorly fitted or top-dose-only effect, or effect the other way, or another doubt; inactive = no such curve, though single readings can be large or run the other way.

Experiment: Inducers of the Endoplasmic Reticulum Stress Response (ERSR) in human glioma: Validation (AID 504836)
Settings: human glioma cells, ER stress response reporter; series mostly up to 38.3 µM
Method in brief: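 Stably transfected U87-MG human glioma cells carrying a GRP78-based luminescent sensor were seeded at 1000 cells/well, pin-dosed with compounds and incubated 16 h. Luciferase reagent was then added, and end-point luminescence was read after 10 min at room temperature.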

| Compound | outcome |
| --- | --- |
| CC(C(O)c1ccc(O)cc1)N1CCC(Cc2ccccc2)CC1 (configuration not stated) | inactive |
| CN(C)CCN(Cc1cccs1)c1ccccn1 | inactive |
| COc1ccc2c(c1OC)C(=O)O[C@@H]2[C@H]1c2c(cc3c(c2OC)OCO3)CCN1C | inactive |
| CCCn1cnc2c1c(=O)n(CCCCC(C)=O)c(=O)n2C | inactive |
| CC1=C(CC(=O)O)c2cc(F)ccc2/C1=C\c1ccc(S(C)=O)cc1 (configuration not stated) | inactive |
| CSc1ccc2c(c1)C(N1CCN(C)CC1)Cc1ccccc1S2 (configuration not stated) | inactive |
| COc1cc2c(cc1OC)-c1cc(=Nc3c(C)cc(C)cc3C)n(C)c(=O)n1CC2 | inactive |
| O=C1NCN(c2ccccc2)C12CCN(CCCC(c1ccc(F)cc1)c1ccc(F)cc1)CC2 | inactive |
| O=C(O)CP(=O)(O)O | inactive |
| C=CCc1ccccc1OCC(O)CNC(C)C (configuration not stated) | inactive |
| CCCN(CCC)C(=O)C(CCC(=O)O)NC(=O)c1ccccc1 (configuration not stated) | inactive |
| O=C1CC2(CCCC2)CC(=O)N1CCCCN1CCN(c2ncccn2)CC1 | inactive |
| COC(=O)C1=C(C)NC(C)=C(C(=O)OC(C)(C)CN(C)CCC(c2ccccc2)c2ccccc2)C1c1cccc([N+](=O)[O-])c1 (configuration not stated) | inactive |
| CCN(CC)CCCC(C)Nc1c2ccc(Cl)cc2nc2ccc(OC)cc12 (configuration not stated) | inactive |
| CCCCC1C(=O)N(c2ccccc2)N(c2ccccc2)C1=O | inactive |
| c1cc(CN2CCCCC2)cc(OCCCNc2nc3ccccc3s2)c1 | inactive |

| Compound | outcome |
| --- | --- |
| CCN(CC)CCOCCOC(=O)C1(c2ccccc2)CCCC1 | inactive |
| CCCCNc1cc(C(=O)O)cc(S(N)(=O)=O)c1Oc1ccccc1 | inactive |
| CC(C)(Oc1ccc(CCNC(=O)c2ccc(Cl)cc2)cc1)C(=O)O | inactive |
| CCOC(=O)Nc1ccc(NCc2ccc(F)cc2)nc1N | inactive |
| COCC(=O)O[C@]1(CCN(C)CCCc2nc3ccccc3[nH]2)CCc2cc(F)ccc2[C@@H]1C(C)C | inactive |
| Cc1cc(C)c(/C=C2\C(=O)Nc3ccccc32)[nH]1 | inactive |
| O=C(O)CCc1nc(-c2ccccc2)c(-c2ccccc2)o1 | inactive |
| CN1CCN(C2Cc3ccccc3Sc3ccc(Cl)cc32)CC1 (configuration not stated) | inactive |
| NCCc1cnc[nH]1 | inactive |
| Fc1ccc(C(c2ccc(F)cc2)N2CCN(C/C=C/c3ccccc3)CC2)cc1 | inactive |
| C[N+](C)(C)CCOC(=O)CCC(=O)OCC[N+](C)(C)C | inactive |
| CCCC(C(=O)OCCN(CC)CC)(c1ccccc1)c1ccccc1 | inactive |
| CCCCNc1ccc(C(=O)OCCN(C)C)cc1 | inactive |
| CC(=O)[C@@]1(O)CC[C@H]2[C@@H]3CCC4=CC(=O)CC[C@]4(C)[C@H]3CC[C@@]21C | inactive |
| CCN(CC)CCCN(c1ccccc1)C1Cc2ccccc2C1 | inactive |
| Cc1ccc(C(=O)Nc2ccc(S(=O)(=O)O)c3cc(S(=O)(=O)O)cc(S(=O)(=O)O)c23)cc1NC(=O)c1cccc(NC(=O)Nc2cccc(C(=O)Nc3cc(C(=O)Nc4ccc(S(=O)(=O)O)c5cc(S(=O)(=O)O)cc(S(=O)(=O)O)c45)ccc3C)c2)c1 | inactive |
